Activity calls are given as the source filed them. Unless noted, no rule for the calls is given here.

Experiment [1] relates to Wnt5a (protein binding on small-molecule microarray). Briefly: Wnt5a binders on small-molecule microarray, primary screen, biophysical, 635/667 nm fluorescence (AID 1142).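 Also: fluorescence read at 667 nm with signal to noise per printed feature.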 To be noted: 635 nm fluorescence, higher = more signal.
Experiment [2] can be described thus: cell viability in Huh7 cells, primary screen, cytotoxicity control for HCV replication inhibitor project, CellTiter-Glo luminescence, basal, 48 h (AID 1143).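 Also: Huh7 hepatoma cells carrying a hepatitis C replication reporter with no stimulus; test concentration not given here.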 The settings on record: Huh7 HCV replicon, higher = more signal, called active from +8 up or from −8 down.
Experiment [3] in a line: P. aeruginosa biofilm formation inhibitors, primary screen, PAO1 strain, BacTiter-Glo luminescence, LB-PBS (AID 1144). To be noted: 12 h, higher = more signal.
Experiment [4] can be described thus: CREB reporter modulators without forskolin, primary screen, cell-based, PC12, CRE-LacZ reporter, unstimulated (AID 1145). The settings on record: no forskolin, luminescence, 4.5 h, higher = more signal, called active from +8 up or from −8 down.
The nature of experiment [5]: CREB reporter modulators under forskolin, primary screen, cell-based, PC12, CRE-LacZ reporter, forskolin-stimulated (AID 1146).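 Also: PC12 cells with 6xCRE LacZ reporter stimulated by forskolin 10 µM; beta-galactosidase reporter signal reflecting CREB driven transcription.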 The settings on record: luminescence, 4.5 h, higher = more signal, called active from +8 up or from −8 down.
In experiment [6] the target is Streptavidin (Streptomyces avidinii) (UniProt P22629). Briefly: streptavidin binders on small-molecule microarray, primary screen, artefact control for SMM compound annotation, biophysical, 635/667 nm fluorescence (AID 1147).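 Also: signal reflects streptavidin binding to arrayed compounds as a control protein.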 To be noted: streptavidin binding, higher = more signal.
Experiment [7] can be described thus: small-molecule binders of probe aInhba, primary screen, biochemical, small-molecule microarray, 635/667 nm fluorescence (AID 1148).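 Also: score merges 667nm spot fluorescence with signal-to-noise for antibody binding to printed compounds.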 To be noted: higher = more signal.
Experiment [8] concerns the target Torsin-1A (Homo sapiens) (UniProt O14656). Nature of the experiment: torsin A binders from cell lysate, primary screen, small-molecule microarray, wild-type, 635/667 nm (AID 1149). The settings on record: COS7 hTOR1A-WT lysate, 635 nm fluorescence, higher = more signal.
Experiment [9] shares this target. Briefly: small-molecule binders of mutant TOR1A in lysate, primary screen, cell lysate, small-molecule microarray, COS7 lysate, 635/667 nm fluorescence (AID 1150).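 Also: score pools 667 nm emission and signal to noise measuring lysate protein binding.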 The settings on record: COS7 hTOR1A mutant lysate, 635 nm fluorescence, higher = more signal.
In experiment [10] the test system is Sonic hedgehog protein (Shh). Nature of the experiment: small-molecule binders of Shh protein, primary screen, biochemical, small-molecule microarray, 635/667 nm fluorescence (AID 1151).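 Also: Shh protein binding to compounds spotted on small-molecule microarray slides; score combines spot fluorescence intensity with signal-to-noise across triplicate slides.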 To be noted: small-molecule microarray binding, 635 nm fluorescence; higher = more signal.
A short description of experiment [11]: E. coli DRC41 culture turbidity changes, primary screen, E. coli filamentation inducer project, strain DRC41, OD650, 48 h (AID 1152).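 Also: E. coli MC1000 strain DRC41 lacking acrAB efflux pump and sulA.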 The settings on record: E. coli DRC41 (acrAB sulA), higher = more signal, called active from +8 up or from −8 down.
Experiment [12] in a line: small-molecule binders of probe aLefty1, primary screen, biochemical, small-molecule microarray, 635/667 nm fluorescence (AID 1153).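 Also: score merges spot fluorescence with signal-to-noise ratio from the scanned slide images.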 The settings on record: higher = more signal.
The nature of experiment [13]: PSAC antagonists in infected red cells, primary screen, cell-based, P. falciparum Indochina, OD700, 1 h (AID 1154). To be noted: P. falciparum Indochina infected RBC osmotic lysis, higher = more signal, called active from +8 up or from −8 down.
A short description of experiment [14]: PSAC antagonists in infected red cells, primary screen, cell-based, P. falciparum Indochina, OD700, 2 h (AID 1155).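 Also: lysis reports solute entry through the parasite surface anion channel PSAC; channel blockers reduce lysis of infected cells.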 The settings on record: P. falciparum Indochina infected erythrocytes, osmotic lysis OD700; higher = more signal, called active from +8 up or from −8 down.
The nature of experiment [15]: osmotic lysis modulators in infected erythrocytes, primary screen, PSAC antagonist project, cell-based, P. falciparum Indochina, OD700, 3 h (AID 1156). To be noted: higher = more signal, called active from +8 up or from −8 down.
The nature of experiment [16]: PSAC antagonists in infected red cells, primary screen, cell-based, P. falciparum Indochina, OD700, 18 h (AID 1157). The settings on record: P. falciparum Indochina infected erythrocytes, osmotic lysis OD700, 18 h; higher = more signal, called active from +8 up or from −8 down.
The nature of experiment [17]: modulators of S6 phosphorylation in cells, primary screen, cell-based, A549, cytoblot, luminescence, serum-stimulated (AID 1158).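 Also: serum-stimulated A549 lung adenocarcinoma cells; signal is phosphorylated S6 detected by cytoblot immunostaining with HRP secondary.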 The settings on record: A549 phospho-S6 cytoblot, 5 h, higher = more signal.
In experiment [18] the target is NADPH oxidase 2 (Homo sapiens) (UniProt P04839). Briefly: NOX2-dependent H2O2 signal modulators, primary screen, NOX inhibitor project, cell-based, HEK293-NOX2, PMA-stimulated, Amplex Red fluorescence (AID 1159). Also: test concentration not given here. The settings on record: 45 min, higher = more signal, called active from +8 up or from −8 down.
Experiment [19] addresses NADPH oxidase 4 (Homo sapiens) (UniProt Q9NPH5). Briefly: NOX4-dependent H2O2 signal modulators, primary screen, NOX inhibitor project, cell-based, HEK293-NOX4, tetracycline-induced, Amplex Red fluorescence (AID 1160). To be noted: 45 min, higher = more signal, called active from +8 up or from −8 down.
Experiment [20] concerns the target NADPH oxidase 5 (Homo sapiens) (UniProt Q96PH1). Nature of the experiment: NOX5-dependent H2O2 signal modulators, primary screen, NOX inhibitor project, cell-based, HEK293-NOX5, Amplex Red fluorescence (AID 1161). The settings on record: HEK293-NOX5, ionomycin, 45 min, higher = more signal.

Chain of NADPH oxidase 4 (Homo sapiens) (Q9NPH5 whole entry, looked up): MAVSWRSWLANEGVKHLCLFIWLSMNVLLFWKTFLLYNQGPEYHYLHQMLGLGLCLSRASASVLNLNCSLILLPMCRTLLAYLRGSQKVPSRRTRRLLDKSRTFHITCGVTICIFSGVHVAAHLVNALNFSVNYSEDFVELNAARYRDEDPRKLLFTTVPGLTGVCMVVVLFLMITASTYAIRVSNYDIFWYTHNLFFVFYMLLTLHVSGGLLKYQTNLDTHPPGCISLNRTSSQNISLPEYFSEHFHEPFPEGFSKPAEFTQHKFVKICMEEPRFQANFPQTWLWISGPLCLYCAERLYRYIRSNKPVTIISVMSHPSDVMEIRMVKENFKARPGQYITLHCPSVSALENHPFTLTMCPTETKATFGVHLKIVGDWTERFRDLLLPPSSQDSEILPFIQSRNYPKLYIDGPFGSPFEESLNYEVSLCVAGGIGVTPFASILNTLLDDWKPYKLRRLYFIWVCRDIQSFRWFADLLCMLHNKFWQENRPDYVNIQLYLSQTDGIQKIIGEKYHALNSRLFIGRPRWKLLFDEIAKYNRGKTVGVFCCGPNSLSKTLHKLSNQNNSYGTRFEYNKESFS
Chain of NADPH oxidase 5 (Homo sapiens) (Q96PH1 whole entry, looked up): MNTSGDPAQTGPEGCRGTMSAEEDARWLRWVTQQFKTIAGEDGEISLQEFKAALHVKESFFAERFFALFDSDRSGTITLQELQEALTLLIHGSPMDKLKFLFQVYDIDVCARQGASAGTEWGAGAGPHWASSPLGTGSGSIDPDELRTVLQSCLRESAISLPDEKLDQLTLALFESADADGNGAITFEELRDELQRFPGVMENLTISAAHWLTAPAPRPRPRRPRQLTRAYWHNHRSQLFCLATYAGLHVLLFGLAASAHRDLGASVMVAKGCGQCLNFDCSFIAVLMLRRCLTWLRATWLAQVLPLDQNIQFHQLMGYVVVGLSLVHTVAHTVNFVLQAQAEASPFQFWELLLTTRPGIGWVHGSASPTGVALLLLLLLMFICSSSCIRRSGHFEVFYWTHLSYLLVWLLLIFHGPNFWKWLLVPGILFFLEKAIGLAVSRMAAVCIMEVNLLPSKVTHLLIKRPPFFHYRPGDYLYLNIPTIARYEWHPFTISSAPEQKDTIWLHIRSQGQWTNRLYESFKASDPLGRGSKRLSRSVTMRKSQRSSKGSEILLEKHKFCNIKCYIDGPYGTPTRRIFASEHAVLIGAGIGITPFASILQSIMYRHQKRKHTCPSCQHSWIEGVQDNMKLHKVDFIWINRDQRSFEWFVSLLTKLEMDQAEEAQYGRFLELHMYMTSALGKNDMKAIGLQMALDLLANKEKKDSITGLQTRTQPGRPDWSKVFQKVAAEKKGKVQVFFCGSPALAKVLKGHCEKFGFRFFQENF
Chain of Torsin-1A (Homo sapiens) (O14656 whole entry, looked up): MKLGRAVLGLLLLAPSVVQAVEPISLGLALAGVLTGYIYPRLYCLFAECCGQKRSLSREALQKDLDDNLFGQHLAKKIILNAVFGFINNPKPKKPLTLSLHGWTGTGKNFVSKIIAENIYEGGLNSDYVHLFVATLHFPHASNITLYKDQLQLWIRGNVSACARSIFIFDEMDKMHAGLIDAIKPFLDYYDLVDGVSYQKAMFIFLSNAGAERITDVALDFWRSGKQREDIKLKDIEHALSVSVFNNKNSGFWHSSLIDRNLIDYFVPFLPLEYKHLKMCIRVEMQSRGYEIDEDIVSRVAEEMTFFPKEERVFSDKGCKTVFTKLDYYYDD
Chain of NADPH oxidase 2 (Homo sapiens) (P04839 whole entry, looked up): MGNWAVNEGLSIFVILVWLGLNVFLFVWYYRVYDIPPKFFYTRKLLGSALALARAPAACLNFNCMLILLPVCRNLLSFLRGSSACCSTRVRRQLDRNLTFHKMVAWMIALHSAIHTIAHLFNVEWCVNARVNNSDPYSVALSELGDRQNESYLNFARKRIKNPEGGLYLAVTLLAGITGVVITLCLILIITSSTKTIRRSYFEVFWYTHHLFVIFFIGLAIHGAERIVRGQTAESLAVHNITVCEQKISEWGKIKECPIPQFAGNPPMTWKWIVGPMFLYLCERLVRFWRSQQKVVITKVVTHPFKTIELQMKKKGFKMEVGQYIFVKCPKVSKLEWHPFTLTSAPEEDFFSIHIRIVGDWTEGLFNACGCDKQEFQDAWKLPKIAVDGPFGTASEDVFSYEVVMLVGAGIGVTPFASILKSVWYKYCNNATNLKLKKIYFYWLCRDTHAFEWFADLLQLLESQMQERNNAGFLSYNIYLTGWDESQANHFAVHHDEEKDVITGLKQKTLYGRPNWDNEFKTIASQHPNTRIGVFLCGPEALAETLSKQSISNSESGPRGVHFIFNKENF
Chain of Streptavidin (Streptomyces avidinii) (P22629 whole entry, looked up): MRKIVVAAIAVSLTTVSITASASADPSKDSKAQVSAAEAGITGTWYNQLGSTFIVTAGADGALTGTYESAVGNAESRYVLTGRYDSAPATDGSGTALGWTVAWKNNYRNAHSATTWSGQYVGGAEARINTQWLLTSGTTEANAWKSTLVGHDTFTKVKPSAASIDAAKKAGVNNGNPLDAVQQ

As to `C[C@H]1CC[C@H]2C(=O)N[C@H](Cc3ccccc3)C(=O)N2[C@@H]1c1ccccc1`, the composite z-score in experiment [1] was 0.132; in experiment [6] it was 0.119; in [7], -0.233; with Torsin-1A (Homo sapiens) [8], 0.345; with Torsin-1A (Homo sapiens) [9], 0.52; in experiment [10] it was 0.401. Also, the composite z-score in experiment [12] is -0.108. Further, the z-score in experiment [2] was 0.21 (inactive); in experiment [3] it was 0.108 (inactive); in experiment [4] it was -0.072 (inactive); in experiment [5], 0.901 (inactive); in [11], 0.584 (inactive); in experiment [13], -0.189 (inactive). Also, the z-score is 0.405 (inactive) in [14]; -0.304 (inactive) in experiment [15]; 0.294 (inactive) in experiment [16]; -0.0623 in experiment [17]; 0.727 (inactive) in experiment [18]; -0.32 (inactive) in [19]. The z-score in experiment [20] is -0.119.
Take `COc1ccc(COC(=O)NN=C2C[C@@H](O)[C@@H](O)[C@@H]3[C@@H]4C(=O)N(Cc5ccc6c(c5)OCO6)C(=O)[C@@H]4CC[C@H]23)cc1`: the composite z-score is -0.343 in experiment [1]; 0.61 in experiment [6]; 0.0018 in experiment [7]; -0.878 in the experiment with Torsin-1A (Homo sapiens) [8]; -0.647 with Torsin-1A (Homo sapiens) [9]; -1.32 in [10]. Moreover, the composite z-score in [12] worked out at 0.781. For the same molecule, the z-score in experiment [2] was 0.0813 (inactive); in experiment [3] it was 0.939 (inactive); in [4], 0.96 (inactive); in experiment [5], 0.0695 (inactive); in [11], 0.701 (inactive); in experiment [13], 15.7 (active). Further, the z-score in experiment [14] is 2.17 (inactive); in experiment [15], 0.18 (inactive); in experiment [16], 0.845 (inactive); in experiment [17], 0.767; in experiment [18] it was -0.657 (inactive); in experiment [19] it was 0.186 (inactive). The molecule further showed a z-score in [20] of 0.138.
`CC(=O)OC[C@H]1O[C@H](C#CCCc2ccccc2)C=C[C@@H]1OC(C)=O`: the composite z-score in experiment [1] is -0.0248; in experiment [6], -0.0683; in experiment [7] it was -0.0719; with Torsin-1A (Homo sapiens) [8], 0.27; in the experiment with Torsin-1A (Homo sapiens) [9] it was 0.553; in experiment [10] it was 1.52. This molecule also yielded a composite z-score in experiment [12] of 0.233. The z-score in experiment [2] is -1.42 (inactive); in experiment [3], 1.34 (inactive); in experiment [4] it was -0.339 (inactive); in experiment [5], 0.859 (inactive); in experiment [11], -0.2 (inactive); in [13], 1.43 (inactive). For the same molecule, the z-score is 0.317 (inactive) in experiment [14]; 0.182 (inactive) in experiment [15]; 0.148 (inactive) in [16]; -0.427 in experiment [17]; -1.58 (inactive) in [18]; 1.39 (inactive) in experiment [19]. In [20], this molecule returned a z-score of 1.07.
In the case of `C[C@@H]1CC[C@H]2C(=O)O[C@@H](CN=[N+]=[N-])CN2[C@H]1c1ccc(Br)cc1`, the composite z-score in experiment [1] is -0.0229; in [6], 0.414; in experiment [7], -0.179; with Torsin-1A (Homo sapiens) [8], 0.48; with Torsin-1A (Homo sapiens) [9] it was 0.581; in [10] it was 0.888. Also, the composite z-score in experiment [12] was -0.35. Further, the z-score is -3.67 (inactive) in experiment [2]; -0.608 (inactive) in experiment [3]; 3.37 (inactive) in experiment [4]; -0.833 (inactive) in [5]; -2.31 (inactive) in experiment [11]; 25.4 (active) in experiment [13]. The z-score in experiment [14] is 8.11 (active); in experiment [15], 1.59 (inactive); in experiment [16] it was 2.16 (inactive); in [17] it was 0.476; in experiment [18], -3.99 (inactive); in [19], -3.91 (inactive). The same molecule came in with a z-score in [20] of -0.668.

The values above are taken from PubChem BioAssay.
